Among all 69,000 compounds or so, about 950 (1.4%) showed an effect of 50% or more. Many of the other results were omitted from the sample, so strong results are more common in it than they were.
What follows are molecules tested on Mycobacterium tuberculosis (assay: Cornell M. t heat shock assay; also: in the data most compounds retested in dose-response had high values).
Format: functional, organism-based
Design: dose or concentration left out as unconfirmed

Compound	Percent Effect [%]
Cc1c(NCc2cccc(C#N)c2)cccc1S(=O)(=O)NC1CC1	50.22
Cc1cnn(CC2CCCN2Cc2nccn2CC(F)(F)F)c1 (stereo not given)	101.7
Cc1cnn(CC(C)NCc2ccc(OCc3nccn3C)cc2)c1 (stereo not given)	-7.408
CC(C)Cn1ccnc1CNC(=O)NC(C)(C)c1nccs1	-19.09
O=c1[nH]c(CCN2CCCC2Cn2cncn2)nc2ccccc12 (stereo not given)	48.51
O=C(CCNc1ncccn1)NCc1csc(Br)c1	2.477
Cl.Clc1ccc(-c2ccc(C3CNCCO3)nc2)cc1 (stereo not given)	2.375
CN1CCN(S(=O)(=O)c2ccccc2)Cc2cccnc21.O=C(O)C(F)(F)F	19.11
Cc1nn(CC(=O)Nc2ccc(F)cc2)c(N)c1C#N	51.75
CC(C)CN1C[C@@H]2CN(C(=O)c3cccn3C)C[C@@H]2C1=O	1.08
Cc1csc(C(Cc2ccsc2)NC(=O)Cn2cccnc2=O)n1 (stereo not given)	-16.84
CNC(=O)c1cn2cc(-c3ccccc3Cl)n(CC3CC3)c(=O)c2n1	12.71
Cc1noc(C)c1-c1nc(C2CCCNC2)ccc1CO.Cl.Cl (stereo not given)	6.462
Cc1ccc(C)c(CSc2nnc(C(N)Cc3ccccc3)o2)c1.Cl (stereo not given)	-13.89
COc1ccc(C)cc1CN1CCC(c2cc3ncccc3cn2)CC1.Cl	102.1
CCOC(=O)C(C)Nc1cccc(COCc2ccco2)c1 (stereo not given)	104.6
c1cc(CN(CCCn2ccnc2)Cc2ccoc2)ccn1	0.7312
COCCNc1ncc(-c2cccc(F)c2)c(-c2nccn2C)n1	-4.341
O=C(CN1C(=O)CCNC1=O)N1CCOC(c2ccc(F)cc2)C1 (stereo not given)	12.93
O=C(CC1CC2(CCN(CC3CC3)CC2)c2ccccc21)NC1CCC1.O=C(O)C(F)(F)F (stereo not given)	-33.11

Compound	Percent Effect [%]
COc1ccccc1N1CCN(C(=O)Cn2nccc2C)CC1(C)C	90.85
CCc1ccc(CN(C)Cc2nc(-c3cnccn3)no2)nc1	20.61
COCCN1CC2(CCOCC2)c2cc(NC(=O)C3CC=CC3)ccc21.O=C(O)C(F)(F)F	100.7
CCc1nc(-c2ccnc(N3CCNCC3)n2)no1.Cl.Cl	-8.056
CCOCC1CN(Cc2cnn(C)c2)Cc2nn(CC3CC3)cc21.O=C(O)C(F)(F)F (stereo not given)	2.131
O=C(c1ccc2[nH]ccc2c1)N1CCn2cnc(COCC3CC3)c2C1	54.29
COCCNS(=O)(=O)c1cccc2c1CN(C(=O)c1ccccc1)CC2	-0.08173
Cc1nc2sccn2c1CN(CCCN(C)C)Cc1ccccn1.O=C(O)CC(O)(CC(=O)O)C(=O)O	-0.915
CN(C)C(=O)CC1CC2(CCN(Cc3ccsc3)CC2)c2ccccc21.O=C(O)C(F)(F)F (stereo not given)	-34.9
Cc1csc(NC(=O)c2cnc(C3CCNCC3)cn2)n1.Cl	-24.76
CS(=O)(=O)N[C@@H]1CCO[C@]2(CCN(C(=O)c3cnccn3)C2)C1	9.518
CCN(CC)c1ncnc2c1CCN(C(=O)Cc1ccccn1)CC2.O=C(O)C(F)(F)F.O=C(O)C(F)(F)F	-18.08
O=C(NC1CC1)[C@H]1C[C@@H]2CCN(CCc3ccccc3)C[C@H]2O1.O=C(O)C(F)(F)F	-1.701
c1cnn(CC2CN(Cc3nc(-c4ccsc4)no3)CCO2)c1 (stereo not given)	-8.346
Cc1nc(CN2CCCC(N(C)CCCc3ccccc3)C2)no1 (stereo not given)	-1.488
Cc1nc(C)n(CC2CCCN(c3ncnc4ccccc34)C2)n1 (stereo not given)	-1.971
CCC(CN1CCCC1)n1cncc1-c1cnn(-c2ccccc2)c1.Cl (stereo not given)	-7.106
Cc1cc(C(=O)N2CCO[C@H]3[C@H](OCCN(C)C)CC[C@@H]32)c(C)[nH]1.O=C(O)C(F)(F)F	-25.69
Cc1cc(=O)[nH]c(-n2nc(C)c(CCC(=O)Nc3nc(C)cs3)c2C)n1	95.61
O=C(NCc1cccnc1)N1CCc2ncnc(NC3CC3)c2CC1.O=C(O)C(F)(F)F	-0.2594

Compound	Percent Effect [%]
Cc1cc(NC2CCN(c3ccc(F)cc3)CC2)n2nc(C)cc2n1	11.63
Cc1ccc(CNC(C)c2cc(F)ccc2N2CCN(C)CC2)o1 (stereo not given)	-35.24
CN(CC(=O)NC(Cc1ccsc1)c1cccnc1)Cc1ccccn1.Cl (stereo not given)	-24.9
O=C(Nc1cnccn1)[C@@H]1C[C@H]2OCC[C@H]2N(Cc2ccsc2)C1.O=C(O)C(F)(F)F	-23.53
CS(=O)(=O)N1CCN(c2ccnc(N3CCCC3)n2)CC1	3.373
O=S(=O)(N1CCOCC1)N1CCCC(c2ccccn2)C1 (stereo not given)	-20.74
CC(C)CCC1=NC2(CCN(C(=O)N3CCN(C)CC3)CC2)C(=O)N1	15.27
Cc1cc(NCCSc2nccn2C)n2ncnc2n1	-35.12
CCn1ncc(CN2CCc3c(nc(-c4cccnc4)[nH]c3=O)C2)c1C	-178.1
Cc1cccc2c1OCCCC2NCc1nccn1Cc1ccccc1 (stereo not given)	104.4
OC(CN(Cc1ccccc1)Cc1ccncc1)c1cccs1 (stereo not given)	-1.892
O=C(O)C(F)(F)F.c1cncc(-c2ccc3c(c2)C2(CC3)CCN(c3nncs3)CC2)c1	12.31
O=C(NCCc1cccs1)[C@H]1CO[C@H]2CCN(C3CCC3)C[C@H]2C1.O=C(O)C(F)(F)F	6.34
Cc1cc(O)c(OCC(=O)/N=c2\[nH]c(C)c(C)s2)cn1	14.69
O=C(O)C(F)(F)F.O=C1COC2(CCN(c3ccccn3)CC2)CN1	64.38
CN(C)CCN1CCO[C@@H]2CN(C(=O)Cc3ccsc3)CC[C@@H]2C1	50.48
CCn1nc(C(C)C)cc1C(=O)NCCCOC	4.35
Cc1noc(C)c1C(=O)N1C[C@H]2CC[C@@H]1CN(c1cnccn1)C2	-7.98
CCS(=O)(=O)Nc1ccc2c(c1)C1(CCOCC1)CN2C.O=C(O)C(F)(F)F	36
Cl.Cl.O=C(NCc1cncc2c1CCN(C1CCOCC1)C2)c1ccco1	7.016

From ChEMBL document CHEMBL3988442, “University of Dundee, Small-Polar-MMV Screening Library” (2021)
